Broadly, the inhibition is the drop in the measured response relative to a control, in per cent. The remaining activity is the signal under treatment as a percentage of the control signal. By AC50 is commonly meant the concentration giving half of the maximal activity seen.

Structures are written as SMILES. Several values for one entry are separate records, joined by “and”; a condition that tells them apart may be missing. Equal values may be shown once. Records with an inconclusive call do not appear. Activity calls are given as the source filed them. Unless noted, how the calls were made is not given here.

Assay [1] in a line: compounds altering circadian rhythm period length – cell-based, LOPAC library, luminescence reporter (AID 2774).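 Further: values are relative to mean of DMSO wells on each plate.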 The note with it: circadian reporter cells, at 7 µM, actives lie on both sides.
Assay [2] concerns Hepatitis C virus NS3 helicase. Description: blockers of NS3h binding to ssDNA – biochemical, fluorescence polarization, LOPAC1280 library, primary screen (AID 687035; in the data active means inhibition above about 37%). The note with it: Purified HCV NS3 helicase, Cy5-dT15 ssDNA binding fluorescence polarization; stronger effect = higher value; concentration not given here.
The nature of assay [3]: compounds altering Cy5-DNA-NS3h complex signal – biochemical, LOPAC1280, artefact control for HCV NS3 helicase inhibitor project (AID 687037). The note with it: Cy5-DNA-NS3h complex fluorescence interference counterscreen. In general terms: Counterscreens check selectivity or assay interference.
Assay [4] relates to Aerobactin synthetase IucA (Klebsiella pneumoniae, hypervirulent). The assay is described as follows: biochemical IucA inhibition screen of LOPAC library by absorbance (AID 1346212).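 Further: 100% = no compound wells and 0% = no enzyme wells.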 The note with it: IucA enzyme assay, absorbance (OD) readout; stronger effect = lower value;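 tested at 8 µM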.
Assay [5] is described as follows: viability loss with induced miR-34 in A549 – imaging, A549 dox-inducible miR-34, nuclei and caspase counts, primary screen (AID 1347080;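 active means compounds whose cell count with miR-34 switched on is under 0.7 times the count with it off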). The note with it: A549 miR-34 inducible, Hoechst nuclei count, 48 h.
Assay [6] can be described thus: blockers of cellular phospholipid synthesis – cell-based, LOPAC library, screen 4, primary screen (AID 1347384). The note with it: animal cells, phospholipid biosynthesis inhibition screen; at 10 µM.
Assay [7] in a line: galactose survival enhancers in mitochondrial complex I cybrids – cell-based, galactose medium, ATP luminescence, primary screen (AID 1645843;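 active means z-score of at least 1.8 in each of two replicates, scored against plate mean and spread of sample wells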;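 further: positive z means more ATP and so rescue of galactose-driven cybrid death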). The note with it: complex I mutant cybrid cells, 72 h, stronger effect = higher value.
The nature of assay [8]: viability loss in pontine glioma line – cell-based, SU-DIPG-XIII, MIPE4.0, CellTiter-Glo, qHTS, dose response (AID 1347061; cut-off not given, nearly all actives have AC50 up to about 37 µM;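 further: cells exposed to compound for 48 hours before readout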). The note with it: CellTiter-Glo ATP luminescence.
Assay [9] in a line: viability loss in pontine glioma line – cell-based, JHH-DIPG-1, MIPE4.0, CellTiter-Glo, qHTS, dose response (AID 1347062; cut-off not given, nearly all actives have AC50 up to about 27 µM). The note with it: JHH-DIPG-1 viability, CellTiter-Glo ATP luminescence. For orientation: In ATP-based viability assays light output follows the ATP content of the culture.
Assay [10] is described as follows: viability loss in pontine glioma line – cell-based, SU-DIPG-IV, MIPE4.0, CellTiter-Glo, qHTS, dose response (AID 1347063; cut-off not given, nearly all actives have AC50 up to about 30 µM;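 further: compound exposure lasted 48 hours before the viability readout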). The note with it: CellTiter-Glo ATP luminescence.
The nature of assay [11]: growth inhibition of DIPG cells – cell-based, MIPE4.0 library, CellTiter-Glo luminescence, qHTS (AID 1347066; cut-off not given, nearly all actives have AC50 up to about 30 µM;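 further: cells exposed to compound for 48 hours before readout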). The note with it: SU-DIPG-VI viability, CellTiter-Glo ATP luminescence.
A short description of assay [12]: compounds altering viability of human ES cells (AID 493140).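 Further: cells exposed to compounds for four days before counting.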 The note with it: human embryonic stem cell survival screen; stronger effect = higher value.
Assay [13] is described as follows: chitosan synthesis blockers in C. neoformans – flow cytometry, Cibacron Brilliant Red staining (AID 1347148).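 Further: compound exposure lasted three days at 37 degrees C.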 The note with it: Cryptococcus neoformans chitosan, stronger effect = lower value; at 10 µM unless noted.
Assay [14] is described as follows: MELAS cybrid and Rieske KO viability enhancers – cell-based, MELAS cybrids, Rieske KO mouse fibroblasts, CellTiter-Glo, primary screen (AID 1508586;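 active means mean z-score across replicates of 1.96 or higher in either the MELAS or the Rieske mutant cell line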;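 further: z relative to plate mean and SD of compound and empty wells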). The note with it: low glucose.
Assay [15] is described as follows: viability loss in pontine glioma line – cell-based, SU-DIPG-XXV, MIPE5.0, CellTiter-Glo, qHTS, dose response (AID 1347065; cut-off not given, nearly all actives have AC50 up to about 26 µM;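 further: cells exposed to compound for 48 hours before ATP readout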). The note with it: CellTiter-Glo ATP luminescence.
Assay [16] in a line: JHH-DIPG-1 glioma cell viability, MIPE5.0 library, CellTiter-Glo luminescence, qHTS (AID 1347067; cut-off not given, nearly all actives have AC50 up to about 26 µM;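 further: cells exposed to compound for 48 hours before readout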). The note with it: JHH-DIPG-1 glioma viability, CellTiter-Glo ATP luminescence.
Assay [17] in a line: growth inhibition of DIPG cells – cell-based, MIPE5.0 library, qHTS (AID 1347068; cut-off not given, nearly all actives have IC50 up to about 30 µM). The note with it: SU-DIPG-XXV viability. For orientation: Quantitative high-throughput screening tests each substance at several concentrations.
Where [18] appears, read: measured here: relative caspase fold change +Dox/-Dox.
Where [19] appears, read: measured here: total cells with miR-34 induction, stronger effect = lower value.
[20] abbreviates: measured here: total cells without miR-34 induction.

On to `Clc1cc(I)cc(Cl)c1NC1=NCCN1`, for which the period change in [1] is 0.11 h (inactive). Further, the inhibition in assay [2] was -6% (inactive). Moreover, the fluorescence ratio (interference) in assay [3] was 0.9 (inactive). Further, the remaining activity in [4] was 117% (inactive). Moreover, the fold change in assay [5] (stronger effect = lower value) was 1.15 (inactive); in assay [5] (setting [18]), 1.05. The cell count in assay [5] (setting [19]) came out at 11200; in assay [5] (setting [20]) it was 9770. Also, the compound was called inactive in [6]. Moreover, in assay [7], the z-score is 0.175 (inactive).

For the compound `CC(N)[C@H](O)c1ccc(O)c(O)c1` (stereo not given in full), the period change in [1] is -0.05 h (inactive). Also, the inhibition in assay [2] is 0% (inactive). Also, the fluorescence ratio (interference) in [3] was 1 (inactive). Moreover, in assay [4], the remaining activity was 122% (inactive). Also, the results for the fold change in [5] (stronger effect = lower value) and in [5] (setting [18]) were 0.943 (inactive) and 1.34, respectively. The cell count stood at 10200 in [5] (setting [19]) and 10800 in assay [5] (setting [20]). For the same compound, the outcome in assay [6] was inactive. Moreover, the z-score in assay [7] was -0.925 (inactive).

Regarding `Cc1nc(-c2ccc(-c3ccc(C(=O)N4CCc5cc6c(cc54)C4(CCN(C)CC4)CO6)cc3)c(C)c2)no1`, the period change in assay [1] was 0.165 h (inactive). Besides, the remaining activity in assay [4] is 96.4% (inactive). Further, the call in assay [8], in assay [9], in [10] and in [11] was inactive.

As to `CCCN1CCC[C@H](c2cccc(O)c2)C1`, in assay [1], the period change was -0.035 h (inactive). In assay [2], the inhibition was -3% (inactive). In addition, the fluorescence ratio (interference) in assay [3] was 1 (inactive). Also, the remaining activity in assay [4] was 98.7% (inactive). The fold change in assay [5] (stronger effect = lower value) was 1 (inactive); in assay [5] (setting [18]), 1.94. Moreover, the figures for the cell count in [5] (setting [19]) and in [5] (setting [20]) were 9710 and 9700, respectively. Moreover, the compound was called inactive in assay [6]. The z-score in assay [7] was 0.32 (inactive).

As for `CC(C)(C)c1cc(C=C(C#N)C#N)cc(C(C)(C)C)c1O`, the period change in assay [1] is 1.05 h (inactive). Besides, the survival in assay [12] is 76 (inactive). Besides, in assay [2], the inhibition is 0% (inactive). In assay [3], the fluorescence ratio (interference) is 1 (inactive). The remaining activity in assay [4] was 101% (inactive). For the same compound, the fold change in assay [5] (stronger effect = lower value) is 1.14 (inactive) and 1.05 (inactive) and 0.984 (inactive); in [5] (setting [18]) it was 0.636 and 2.12 and 0.899. In addition, the cell count in assay [5] (setting [19]) was 1430 and 1570 and 1940; in assay [5] (setting [20]), 1250 and 1490 and 1970. Further, the fold fluorescence in assay [13] was 9.17 [at 177.1 µM] (inactive). Also, the call in assay [6] was active. For the same compound, the z-score in assay [14] (MELAS cybrid survival, CellTiter-Glo 48 h, stronger effect = higher value) was 0.224 (inactive); in assay [14] (Rieske KO mouse fibroblast survival, CellTiter-Glo 72 h), -0.362; in [7] it was -1.27 (inactive).

For `CC(=O)c1c(O)c(C)c(O)c(Cc2c(O)c3c(c(C(=O)/C=C/c4ccccc4)c2O)OC(C)(C)C=C3)c1O`, the period change in assay [1] is 0.065 h (inactive). Further, the survival in assay [12] was 142 (inactive). Also, the inhibition in assay [2] was -3% (inactive). Further, the fluorescence ratio (interference) in [3] is 0.9 (inactive). In assay [4], the remaining activity is 100% (inactive). The AC50 is 20.9 µM (active) in [15] and 23.5 µM (active) in [16]. Moreover, the compound was called inactive in assay [17]. Besides, the fold change was 0.991 (inactive) and 1.02 (inactive) in assay [5] (stronger effect = lower value); 1.01 and 0.826 in assay [5] (setting [18]). Besides, the cell count in assay [5] (setting [19]) is 1480 and 1570; in [5] (setting [20]), 1490 and 1540. Moreover, the fold fluorescence in assay [13] was 4.65 [at 96.8 µM] (inactive). In addition, in assay [6], the result was active. Moreover, the z-score in assay [7] was -1.27 (inactive).

The values are drawn from PubChem BioAssay.
